Shown are actives, neighbours in structure and some others; about 9.2% of the full set was active somewhere.
HPGD block – blocks human HPGD enzyme activity; 150,000 compounds, 4.3% hits; purified HPGD, NADH fluorescence kinetic, PGE2 substrate; P15428; Potency, µM, most hits filed as inhibitors
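20 nM HPGD preincubated 15 min at room temperature with compound in 50 mM Tris-HCl pH 8, 0.01% Tween 20. Started with 1 mM NAD+ and 30 uM prostaglandin E2; NADH fluorescence (360/450 nm) read 5 times over 30-s intervals, last minus first.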
HTT aggregate – mutant huntingtin aggregation inhibition; PC12 HttQ103-GFP aggregates, Acumen cytometry, 40 h; Potency, µM (doses to about 46.1 µM), most hits filed as inhibitors; 220,000 compounds, 1.1% hits; AID 1688; active means well fitted curve in the direction sought with a large enough effect; inconclusive means small, poorly fitted or top-dose-only effect, or another doubt; inactive means no such curve, though single readings can be large; an effect the other way counts as inactive or inconclusive; further: nearly all actives have a fitted effect of over 60% in size
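Compounds (qHTS titration) were added to PC12 cells expressing an ecdysone-driven HTT exon 1 Q103–GFP fusion after induction with 100 nM tebufenozide. Aggregate formation was measured as GFP objects in cell lysates.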
LMNA splice mod – modulators of lamin A splicing | Potency, µM (top dose mostly 46.1 µM), actives largely listed as inhibitors | HeLa LMNA splicing GFP/RFP minigene ratio, 48 h | 200,000 compounds, 0.01% hits; active means well fitted inhibition curve with a large enough effect in the signal ratio, with a control signal flat, not every such curve was filed as active; inconclusive means small, poorly fitted or top-dose-only effect, or effect the other way, or a change in a side signal; the % refers to the signal ratio
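S3 HeLa stable clones carrying a lamin A-EGFP splicing minigene plus DsRed2 were seeded at 600 cells/well in Opti-MEM with 2% FBS, pin-dosed and incubated 48 h at 37°C. Acumen cytometry (488 nm) gave the GFP/RFP total-intensity ratio.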
ALDH1A1 inh – inhibitors of human aldehyde dehydrogenase 1A1. P00352. Purified ALDH1A1, NADH fluorescence, propionaldehyde substrate. Potency, µM (doses to about 75.3 µM), hits mostly inhibitors. 220,000 compounds, 7.3% hits. AID 1030
Target sequence (P00352 whole entry, looked up): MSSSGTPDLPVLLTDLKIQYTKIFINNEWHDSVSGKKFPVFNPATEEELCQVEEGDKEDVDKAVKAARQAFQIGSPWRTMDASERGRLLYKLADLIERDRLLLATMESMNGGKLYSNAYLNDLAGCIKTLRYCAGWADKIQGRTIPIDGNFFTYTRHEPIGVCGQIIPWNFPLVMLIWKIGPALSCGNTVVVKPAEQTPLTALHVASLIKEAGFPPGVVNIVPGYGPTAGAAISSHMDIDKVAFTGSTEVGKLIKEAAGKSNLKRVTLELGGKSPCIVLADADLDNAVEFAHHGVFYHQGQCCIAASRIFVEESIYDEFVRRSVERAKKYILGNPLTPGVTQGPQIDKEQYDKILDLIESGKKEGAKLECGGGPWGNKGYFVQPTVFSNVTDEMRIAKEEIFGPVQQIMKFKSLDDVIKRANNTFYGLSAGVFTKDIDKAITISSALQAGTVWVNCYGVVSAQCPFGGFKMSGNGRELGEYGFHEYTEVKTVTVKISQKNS
HTT cytoprotect – Huntington cell model cytoprotection by ATP luminescence; 230,000 compounds, 0.14% hits; PC12 HTT-Q103 induced, cytoprotection, ATP luminescence, 40 h; Potency, µM (titrated, usually from 56.4 µM), usual class: activators; AID 1471; active means well fitted curve in the direction sought with a large enough effect; inconclusive means small, poorly fitted or top-dose-only effect, or another doubt; inactive means no such curve, though single readings can be large; an effect the other way counts as inactive or inconclusive; further: nearly all actives have a fitted effect of over 45% in size
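PC12 cells stably carrying ecdysone-inducible Htt exon 1 (Q103)–GFP were induced with 100 nM tebufenozide (final) alongside library compounds in a dose series. Cytoprotection was scored as retained ATP by ATPlite luminescence.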
JMJD2E inh – inhibitors of human JMJD2E histone demethylase. 230,000 compounds, 1.6% hits. JMJD2E catalytic domain, FDH-coupled NADH fluorescence (FDH is formaldehyde dehydrogenase). B2RXH2. Potency, µM (titrated, usually from 57.1 µM), usual class: inhibitors; further: nearly all actives have a fitted effect of over 50% in size
Hits are given with their value; . = inactive; ? = inconclusive; / = not tested or not shown; ! = a repeat was not active; [ ] = another dose, or the depositor's remark. Unless noted, the call rests on the fitted dose curve; in most records, active means well fitted inhibition curve with a large enough effect (not every such curve was filed as active); inconclusive means small, poorly fitted or top-dose-only effect, or another doubt; inactive means no such curve, though single readings can be large or run the other way.

SMILES	HPGD block	HTT aggregate	LMNA splice mod	ALDH1A1 inh	HTT cytoprotect	JMJD2E inh
COc1cccc(CNc2sc3c(c2C(=O)Nc2ccc(OC)cc2OC)CCC3)c1	/	/	.	/	/	/
CCn1cc(C(=O)OCC(=O)Nc2ccc(C(C)C)cc2)c(=O)c2ccc(C)nc21	/	.	.	14µM	.	.
CC1CCCC/C1=N\Nc1ccc(S(N)(=O)=O)cc1[N+](=O)[O-] (configuration not stated)	.	?	.	.	.[10 µM]	.
Cc1cc2cc(C)c(NCCNC(=O)c3cccs3)nc2cc1C	/	.[9.22 µM]	/	?	.[10 µM]	.
Cn1c(SCC(=O)Nc2ccccc2-c2ccccc2)nnc1-c1ccco1	.	.	.	8.9µM	.	.
COc1ccc(NC(=O)CC2(CC(=O)O)CCCC2)cn1	/	.	.	?	.	.
COc1cc(/C=C2\SC(=O)N(c3ccc(O)cc3)C2=O)cc(OC)c1OC	/	.[9.22 µM]	/	/	.[10 µM]	?
CCN1/C(=C/c2ccc3cc(C)cc(C)c3[n+]2CC)Sc2cc(C)ccc21	/	?	?	20µM	.[10 µM]	?
COc1cccc(CNC(=O)C2CCN(S(=O)(=O)N3CCCCC3)CC2)c1	.	.	.	10µM	.	.
O=C(O)c1ccc(-n2nnnc2SCc2ccccc2)cc1	20µM	.	.	.	.	.
COC(=O)/C=C1\S/C(=N/N=C/c2ccccc2)NC1=O	25µM	.	.	.	.[10 µM]	.
O=c1cc(-c2ccc(O)c(O)c2)oc2ccccc12	7.1µM	/	/	25µM	.	8.9µM
NCC1O[C@@H](OC2C(N)C[C@H](N)[C@@H](O[C@H]3OC(CO)C(O)C(N)C3O)C2O)C(N)C(O)C1O (some centres not stated)	.	/	/	.	.	.
O=C(c1cccs1)N1CCOCC1	.	.	.	.	.	.
C[C@H]1[C@H](C)CC[C@]2(C(=O)O)CC[C@]3(C)C(=CCC4[C@@]5(C)CC[C@H](O)C(C)(C)[C@@H]5CC[C@]43C)[C@H]12 (some centres not stated)	.	/	/	.	.[1.9 µM]	.
NC(=O)C1CCN(c2ncc(C(F)(F)F)cc2Cl)CC1	/	.	.	.	.	.
CCCc1[nH]nc2c1C(c1ccc(OCCN3CCOCC3)c(OC)c1)C(C#N)=C(N)O2 (configuration not stated)	.	.	.	.	.	.
C=CCSc1nc2ccccc2n1S(=O)(=O)c1ccc(C)cc1	.	.	.	.	.[1.9 µM]	.
Cc1cccc(N2CCN(C(=O)c3c(C)oc4nc(C)nc(N5CCCC5)c34)CC2C)c1 (configuration not stated)	/	/	.	/	/	/
Cc1ccccc1OCCCCn1cnc2ccccc21	.	7.08µM	?	.	.	.
CC(=O)Nc1ccc2c(c1)nc1n2CCN(C2CCCCC2)C1	/	/	.	?	/	?
COc1ccc(N2CCN(c3ncnc4c3cnn4-c3ccc(F)cc3)CC2)cc1	/	/	.	/	/	/
CC(=O)c1cccc(N/C=C\C(=O)c2ccc(C)cc2)c1	.	.	.	?	.[10 µM]	?
Cc1ccccc1OCCC(=O)OCC(=O)Nc1cc(S(=O)(=O)N2CCOCC2)ccc1Cl	/	.	.	2.5µM	.	.
CCC(=O)Nc1sc(Cc2ccccc2)c(C)c1C(N)=O	/	.[9.22 µM]	?	22µM	.[10 µM]	?
SMILES	HPGD block	HTT aggregate	LMNA splice mod	ALDH1A1 inh	HTT cytoprotect	JMJD2E inh
Nc1cccc(Oc2ccc3c(c2)C(=O)N(CC2CCCO2)C3=O)c1 (configuration not stated)	/	.[9.22 µM]	/	8.9µM	.[10 µM]	.
CCN(CC)C(=O)c1cc(Cl)ccn1	/	.	/	31.6µM	.	.
CCn1c(=O)c([N+](=O)[O-])c(NCC2CCCO2)c2ccccc21 (configuration not stated)	/	.[9.22 µM]	/	/	.[10 µM]	.
O=C(O)CC(C(=O)O)c1cn(Cc2ccccc2)c2ccccc12 (configuration not stated)	.	.	.	11.2µM	.	.
Cc1oc(-c2ccccc2Cl)nc1CSc1nc2ncccc2[nH]1	/	/	.	/	/	/
N#Cc1c(SCC(=O)N2CCCCC2)nsc1SCC(=O)N1CCCCC1	13µM	.	.	18µM	.	.
CCC(=O)Nc1nnc2n1CCS2	/	/	.	/	/	/
O=C(CSc1n[nH]c(-c2ccccc2)n1)NC(=O)NCc1ccco1	14µM	.	.	.	.	.
CCCc1[nH][nH]c(=O)c1C(c1cccc(Cl)c1)C(C#N)C#N (configuration not stated)	16µM	.[9.22 µM]	.	14µM	.	.
CNC(=S)N/N=C(\C)c1ccc2c(c1)OCO2	/	.	?	?	.	.
O=C(CSc1nccn1-c1cccc(Cl)c1)NO	/	.	/	.	.	.
Cc1cc(C(=O)CSc2nc3ccc(Cl)cc3[nH]2)c(C)n1CC1CCCO1 (configuration not stated)	.	3.2µM	.	.	.	.
CCN1CCN(C(c2cccc(F)c2)c2c(O)cc(C)n(Cc3ccco3)c2=O)CC1 (configuration not stated)	/	/	.	/	/	/
CC(C)=CCN1CCN(Cc2cnc(N3CCOCC3)s2)CC1CCO (configuration not stated)	/	.[9.22 µM]	/	25µM	.[10 µM]	.
Cc1ccc(C(=O)N2CCN(c3ccc(NC(=S)NC(=O)c4cccs4)cc3)CC2)cc1	/	.[9.22 µM]	?	14.1µM	.[10 µM]	.
Cc1nc2ccccn2c1C(=O)NNS(=O)(=O)c1ccc(Cl)cc1	/	.[9.22 µM]	/	8.9µM	.[10 µM]	.
O=C(O)CO.[NH2-].[NH2-].[Pt+2]	/	.	/	/	.	/
O=C(N/N=C/c1coc2ccccc2c1=O)c1cccc([N+](=O)[O-])c1	/	.	.	28.2µM	.	.
N#CCCS(=O)(=O)c1ccccc1	.	/	/	.	.	.
COc1cc2ccccc2cc1C(=O)N1CCN(c2nc3c(F)cc(F)cc3s2)CC1	/	/	.	/	/	/
Cc1cncc(C(=O)O)[n+]1[O-]	/	.	/	/	.	/
COC(=O)C(NS(=O)(=O)c1ccc(NC(C)=O)cc1)C(C)C (configuration not stated)	.	.	.	.	.	.
O=C(CN1C(=O)S/C(=C/c2cc(Br)cs2)C1=O)N1CCOCC1	.	.	.	22µM	?	.

Assay outcomes (PubChem)
